# High-throughput results as filed in PubChem.
# DT40 TDP1 no CPT = qHTS for Inhibitors of human tyrosyl-DNA phosphodiesterase 1 (TDP1): qHTS in cells in absence of CPT; DT40 Tdp1-/- hTDP1 cells, no CPT, ATP luminescence, 48 h; Potency, µM (highest dose often 46.2 µM), for the others: top-dose activity change, negative = growth inhibition, usual class: inhibitors; hit rate 15% among 420,000; further: potency means the concentration at half of the fitted maximal effect; nearly all actives have a fitted effect of over 55% in size
#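 No-CPT arm: Tdp1-/-;hTDP1 DT40 cells (400/well) plus compounds, incubated ≥48 hr at 37 °C. Readout CellTiter-Glo luminescence.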
# IL-1B inflam inh = blocks inflammasome-driven IL-1 beta release | THP-1 LPS/ATP IL-1B secretion, AlphaLISA, 16 h; hits give low values | activity change, % at 57.5 µM | hit rate 4.7% among 360,000; in the data active means activity change below about -50%; inconclusive means mostly about -30% to -49%
#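 THP-1 cells pretreated 1 hr with compounds (up to 57.5 uM final), then stimulated with LPS (250 ng/mL final) plus ATP (1.25 mM final); secreted IL-1B measured by AlphaLISA after 16 hr, decreased signal indicating inhibition.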
# HT1080NT lethal = kills 2HG-producing HT-1080-NT fibrosarcoma cells; HT-1080-NT fibrosarcoma viability, CellTiter-Glo ATP luminescence, 48 h; Potency, µM (doses to about 46.1 µM), for inactives: at the top dose activity, negative = less viability, usual class: cytotoxic; hit rate 1.6% among 360,000; AID 686970;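 further: NT is the 2HG producing partner of a matched IDH1 knockdown line; potency means the concentration at half of the fitted maximal effect; 0% = DMSO-treated cells and -100% = media-only wells without cells; nearly all actives have a fitted effect of over 55% in size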
#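 Viability by CellTiter-Glo luminescence after 48 h compound exposure at 37C of HT-1080-NT cells (750/well, RPMI, 5% FBS). % activity scaled between DMSO wells and medium-only wells, then curve-fitted and categorized by curve class.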
# HT1080 IDH1KD tx = toxicity to HT-1080 IDH1 knockdown cells (counter line); HT-1080 IDH1 knockdown viability, ATP luminescence, 48 h; Potency, µM (series often up to 46.1 µM), without a hit: at the highest dose activity, negative = toxicity, usual class: cytotoxic; hit rate 2% among 360,000; AID 686971;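 further: potency means the concentration at half of the fitted maximal effect; 0% = DMSO wells and -100% = cell-free medium wells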
#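 % activity derives from luminescence (CellTiter-Glo), normalised to DMSO and no-cell wells. HT-1080-IDH1KD cells, 750/well, had 48 h compound exposure at 37 °C.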
# TDP1 cell CPT = DT40-hTDP1 cell growth loss with CPT. AID 686979. hit rate 12% among 420,000. chicken DT40 Tdp1-/-;hTDP1 cells + 20 nM CPT, ATP luminescence, 48 h. Potency, µM (top dose mostly 46.2 µM), without a hit: at the top dose activity change, negative = growth inhibition, usual class: inhibitors; further: potency means the concentration at half of the fitted maximal effect; nearly all actives have a fitted effect of over 55% in size
#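 Cell growth measured by CellTiter-Glo luminescence after a minimum 48 h, 37 C compound exposure with 20 nM CPT in Tdp1-knockout DT40 cells stably expressing hTDP1, seeded 400/well; qHTS titration format.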
# Active calls of the source: *; u = inconclusive; x = no result given; [ ] = remark or other dose. Shown are actives, neighbours in structure and some others; about 19% of the full set was active somewhere. Unless noted, the call rests on the fitted dose curve; in most records, active means well fitted curve in the direction sought with a large enough effect; inconclusive means small, poorly fitted or top-dose-only effect, or another doubt; inactive means no such curve, though single readings can be large; an effect the other way counts as inactive or inconclusive. Unless noted, on the % scale 0 is the no-effect control and ±100 the full control effect.
SMILES,DT40 TDP1 no CPT,IL-1B inflam inh,HT1080NT lethal,HT1080 IDH1KD tx,TDP1 cell CPT
CC(C)CSc1nc2c(=O)[nH][nH]c(=O)c2n1Cc1ccccc1,5.2%,30.8,8.9%,7.7%,1.4%
O=C(COC(=O)CCc1nc2ccccc2s1)NC(=O)NCc1ccco1,9.3%,0.0,-3.6%,3.7%,14.7%
O=C(Nc1ccc2oc(-c3ccccc3)nc2c1)c1cccs1,u,-18.8,-16.0%,-10.5%,u
Cn1c(=O)c2c(nc(NCCc3ccccc3)n2Cc2cccc(Br)c2)n(C)c1=O,13µM*,x,x,x,11.6µM*
O=C(c1cc2cc(F)ccc2[nH]1)N1CCCC(Nc2ccc(F)cc2)C1 (stereo unspecified),u,0.9,-27.8%,u,14.6µM*
CC1=Nc2cc(C(=O)NCCCN3CCN(C)CC3)ccc2Sc2ccc(C)cc21,18.4µM*,-2.3,-24.2%,-12.7%,u
Cc1ccc(NC(=O)[C@@H]2O[C@H](CO)[C@@H](O)[C@H]2O)cc1C(F)(F)F,-28.4%,46.6,18.9%,11.8%,u
O=C1[C@@H]2CSC(c3ccc(Cl)cc3)N2C(=O)N1c1ccccc1 (stereo partly specified),-28.0%,x,x,x,2.0%
COc1ccc(C(CNCC(O)COc2c(C)ccc(C)c2C)N(C)C)cc1 (stereo unspecified),11.6µM*,-7.7,-19.3%,-10.0%,25.9µM*
Cc1ccc(NC(=O)CNC(c2ccccc2)c2ccccc2)c(F)c1,u,-9.3,5.2%,3.1%,u
COc1ccc(C/C(=N\O)c2ccc(OC)cc2)cc1,-8.0%,u,-5.4%,-0.1%,-16.1%
Cc1onc(-c2ccccc2)c1C(=O)Nc1nncs1,-7.5%,-1.0,14.3%,12.1%,1.5%
O=C(Nc1cccnc1)C1Cc2c(-c3ccco3)ccnc2O1 (stereo unspecified),u,-19.2,3.6%,-0.7%,-29.4%
COc1ccccc1CN1C(=O)CN(C2CCCCCC2)C(=O)C1c1ccc(C)cc1 (stereo unspecified),20.6µM*,x,x,x,16.4µM*
Cc1ccccc1Nc1nc(N)nc(CSc2nc3ccccc3s2)n1,u,-8.7,6.9%,6.1%,u
C(=C\c1ccccc1)/CN1CCN(C(c2cc3ccccc3o2)c2nnnn2C2CCCC2)CC1 (stereo unspecified),u,-20.3,16.4%,11.5%,u
COc1cc(C(=O)NCC(c2cccs2)N2CCc3ccccc32)cc(OC)c1OC (stereo unspecified),20.6µM*,u,-17.0%,-14.6%,u
O=C(C1=C[C@@H](c2ccccc2)C[C@@H](OCc2ccc(CO)cc2)O1)N1CCN(Cc2ccc3c(c2)OCO3)CC1,20.6µM*,u,u,16.4µM*,18.4µM*
Cc1ccc(S(=O)(=O)N2C[C@H]3n4c(=O)ccc(=O)n4C[C@H](OC(=O)Nc4cccs4)[C@@]3(O)C2)cc1,u,-79.4*,u,-29.7%,u
OC[C@@H]1CN(Cc2ccc(-c3ccccc3)cc2)C[C@H](n2cnc3c(N4CCOCC4)ncnc32)O1,u,-27.1,18.4µM*,20.6µM*,u
Cc1nn(C)cc1CN(C)C(=O)c1cc(-c2ccccc2)nc2ccc(Br)cc12,14.6µM*,-6.3,-4.5%,-19.2%,16.4µM*
Cc1cc(C)c(NS(=O)(=O)c2ccccc2)c(C)c1NS(=O)(=O)c1ccccc1,u,-13.8,4.1%,0.8%,-1.5%
NNC(=S)Nc1ccc(S(=O)(=O)N2CCCCC2)cc1,-10.6%,40.6,-3.6%,-21.5%,-16.4%
CC(NC(=O)CN1CCc2ccccc21)c1ccccc1 (stereo unspecified),-16.3%,-7.0,-0.2%,-1.3%,-9.4%
O=S(=O)(c1ccccc1)c1nnn2c1nc(NC1CCN(Cc3ccccc3)CC1)c1cc(Cl)ccc12,4.11µM*,u,-10.0%,-0.3%,7.31µM*
SMILES,DT40 TDP1 no CPT,IL-1B inflam inh,HT1080NT lethal,HT1080 IDH1KD tx,TDP1 cell CPT
COC(=O)c1cc(C(=O)OCC(=O)N(C)C2CCS(=O)(=O)C2)cc([N+](=O)[O-])c1 (stereo unspecified),-14.2%,-1.5,20.8%,19.7%,-3.6%
CCCCC1OC23CCCCC2C(C#N)(C(=N)O3)C1(C#N)C#N (stereo unspecified),7.31µM*,-10.2,1.5%,2.5%,7.31µM*
COc1cc(Br)cc(CN2CCN(C=O)CC2)c1O,u,4.5,-10.9%,-16.2%,25.9µM*
Cc1ccc(NC(=O)C2CCCN2S(=O)(=O)c2ccc3c(c2)CCCC(=O)N3)cc1C (stereo unspecified),20.6µM*,x,x,x,u
COc1ccc(NC(C)C(=O)Nc2ccc(C(C)(C)C)cc2)cc1Cl (stereo unspecified),u,-53.7*,u,u,29.1µM*
Cc1nc2ccc(S(=O)(=O)Nc3ccccc3C)cc2s1,18.4µM*,12.1,u,u,u
CC(C)(C)c1cc(C(=O)N/N=C/c2ccc(F)cc2)n(-c2ccccc2)n1,23.1µM*,10.6,-1.2%,10.5%,18.4µM*
CCCNC(=O)c1cc(Cl)c(NC(=O)C2=C(C)OCCS2)cc1OC,u,-53.3*,-3.9%,-12.6%,u
CCCCn1c(N)c(N(CCOC)C(=O)c2ccc(N3CCCC3=O)cc2)c(=O)[nH]c1=O,9.5%,-6.6,12.4%,11.3%,3.8%
COC(=O)Cc1ccc(O)c(N)c1,u,11.4,0.3%,-0.4%,u
Cc1ccc(S(=O)(=O)c2nnn3c2nc(N2CCCCC2)c2sccc23)cc1,-18.3%,x,x,x,-4.7%
CCN(CC)S(=O)(=O)c1cccc(C(=O)Nc2ccccc2C(=O)Nc2ccc(Cl)cc2)c1,18.4µM*,x,x,x,u
Oc1ccccc1-c1cc(-c2ccc(F)cc2)n[nH]1,14.6µM*,17.9,u,18.4µM*,u
CCCS(=O)(=O)NC(=O)C1(C)CCN(C(=O)c2ccccc2OC)C1 (stereo unspecified),2.1%,6.3,20.5%,4.4%,3.1%
Cc1cc(C(=O)N/N=C/c2ccc3c(c2)OCO3)c(C)n1-c1ccc(F)cc1,13µM*,-9.4,-5.8%,-21.6%,u
COc1cc2ccccc2cc1C(=O)NC1CCC(C)CC1 (stereo unspecified),-61.6%,-51.1*,2.4%,8.3%,u
Cc1ccc(C(C)C)cc1OCC(=O)Nc1ccc(-n2cnnn2)cc1,-20.0%,-24.1,1.1%,3.1%,-12.7%
CCC(=O)Nc1cccc(-c2cnc3ccccc3n2)c1,u,30.2,1.4%,0.7%,u
O=C(NCc1cccnc1)c1ccc(-c2cc3ccccc3oc2=O)cc1,u,-22.5,u,u,11.6µM*
O=C(c1cccc(S(=O)(=O)N2CCCc3ccccc32)c1)N1CCN(c2ccccc2)CC1,20.6µM*,u,0.8%,u,u
COc1cc(=O)n2c(c1C(=O)N(C)Cc1ccsc1)CCN(Cc1cnn(C)c1C)CC2,-5.2%,x,x,x,-0.2%
